According to PubChem BioAssay AID1159580 (chemical genetic matrix, 2015):
About 2,000 (36%) of roughly 5,500 compounds were called active. Not shown: some 18% with an inconclusive outcome. Cut-off read from the data, not from the text of the source: active = normalized growth mostly below about 0.91 (no sharp cut-off); inconclusive = no clear call, values can overlap the other calls; inactive = mostly above about 0.92. This is one part of the list.

Experiment: chemical genetic growth profiling, strain panel (AID 1159580);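 note: tested at 20 µM; growth read once vehicle control cultures reached saturation at 30 °C; 1 = growth at the plate median or of vehicle wells; lower values mean less growth of the strain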
Conditions: S. cerevisiae deletion strains, growth OD

Measured: normalized growth

COc1ccc(CN(CCN(C)C)c2ncccn2)cc1
inactive: locus YAL021C, strain ccr4, active compounds read low 1.01 | locus YAL026C, strain drs2, active compounds read low 1.04 | locus YAL030W, strain snc1, active compounds read low 0.997 | locus YBL061C, strain skt5, active compounds read low 1.01 | locus YBR009C, strain hhf1, active compounds read low 1.01 | locus YBR023C, strain chs3, active compounds read low 1.01 | locus YBR171W, strain sec66, active compounds read low 1.01 | locus YBR231C, strain swc5, active compounds read low 1.04 | locus YBR279W, strain paf1, active compounds read low 1.01 | locus YCL011C, strain gbp2, active compounds read low 1.01 | locus YCL016C, strain dcc1, active compounds read low 1.01 | locus YCL061C, strain MRC1, active compounds read low 1.02 | locus YCL069W, strain vba3, active compounds read low 1.01 | locus YCR088W, strain abp1, active compounds read low 1.01 | locus YDL005C, strain med2, active compounds read low 1.01 | locus YDL040C, strain nat1, active compounds read low 1.02 | locus YDR001C, strain nth1, active compounds read low 1.02 | locus YDR069C, strain doa4, active compounds read low 1 | locus YDR137W, strain rgp1, active compounds read low 1.01 | locus YDR159W, strain sac3, active compounds read low 0.992 | locus YDR195W, strain ref2 1 | locus YDR297W, strain sur2, active compounds read low 1.02 | locus YDR334W, strain swr1, active compounds read low 0.998 | locus YDR335W, strain msn5, active compounds read low 1.01 | locus YDR392W, strain spt3, active compounds read low 1.03 | locus YEL003W, strain gim4, active compounds read low 1.01 | locus YEL037C, strain rad23, active compounds read low 1.01 | locus YEL061C, strain CIN8 (second series), active compounds read low 1 | locus YER015W, strain faa2, active compounds read low 1.02 | locus YER016W, strain bim1, active compounds read low 1.02 | locus YER111C, strain swi4, active compounds read low 1.02 | locus YER155C, strain BEM2 (second series), active compounds read low 1.05 | locus YFR010W, strain ubp6, active compounds read low 1.01 | locus YGL167C, strain pmr1, active compounds read low 1.02 | locus YGL173C, strain kem1, active compounds read low 1.03 | locus YGL227W, strain vid30, active compounds read low 1.01 | locus YGL240W, strain doc1, active compounds read low 1.01 | locus YGL253W, strain hxk2, active compounds read low 1.02 | locus YHR013C, strain ard1, active compounds read low 1.01 | locus YHR027C, strain rpn1, active compounds read low 1.01 | locus YHR030C, strain SLT2, active compounds read low 1 | locus YHR079C, strain IRE1, active compounds read low 1 | locus YHR142W, strain chs7, active compounds read low 1.04 | locus YJL092W, strain hpr5, active compounds read low 1.03 | locus YJL095W, strain BCK1 (second series), active compounds read low 1.01 | locus YJL095W, strain BCK1, active compounds read low 1 | locus YJL115W, strain asf1, active compounds read low 1.01 | locus YJL129C, strain trk1, active compounds read low 1.01 | locus YJL154C, strain vps35, active compounds read low 1.01 | locus YJL164C, strain tpk1, active compounds read low 1.02 | locus YJL166W, strain qcr8, active compounds read low 0.995 | locus YJR066W, strain TOR1, active compounds read low 0.954 | locus YKL160W, strain elf1, active compounds read low 1.02 | locus YKR026C, strain gcn3, active compounds read low 1 | locus YKR091W, strain srl3, active compounds read low 1 | locus YLL001W, strain dnm1, active compounds read low 1.01 | locus YLL026W, active compounds read low 1 | locus YLL041C, strain sdh2, active compounds read low 0.995 | locus YLR027C, strain aat2, active compounds read low 1.01 | locus YLR113W, strain HOG1, active compounds read low 1 | locus YLR221C, strain rsa3, active compounds read low 0.998 | locus YLR258W, strain gsy2, active compounds read low 1.03 | locus YLR262C, strain YPT6 (second series), active compounds read low 1.01 | locus YLR320W, strain mms22, active compounds read low 1.01 | locus YLR342W, strain FKS1, active compounds read low 1.02 | locus YLR357W, strain rsc2, active compounds read low 1.01 | locus YLR370C, strain arc18, active compounds read low 1.03 | locus YLR384C, strain iki3, active compounds read low 1.02 | locus YML120C, strain ndi1, active compounds read low 1.01 | locus YMR058W, strain fet3, active compounds read low 1.03 | locus YMR125W, strain sto1, active compounds read low 1.01 | locus YMR129W, active compounds read low 1.02 | locus YMR205C, strain PFK2, active compounds read low 1.02 | locus YMR231W, strain pep5, active compounds read low 1.02 | locus YNL071W, strain lat1, active compounds read low 1.02 | locus YNL183C, strain NPR1, active compounds read low 0.943 | locus YNL209W, strain ssb2, active compounds read low 1.03 | locus YNL248C, strain rpa49, active compounds read low 1.03 | locus YNL322C, strain KRE1 (second series), active compounds read low 1.02 | locus YNR049C, strain mso1, active compounds read low 1.01 | locus YOR001W, strain rrp6, active compounds read low 1.01 | locus YOR070C, strain gyp1, active compounds read low 1.02 | locus YOR080W, strain dia2, active compounds read low 1.01 | locus YOR083W, strain WHI5, active compounds read low 0.981 | locus YOR106W, strain vam3, active compounds read low 1.02 | locus YOR231W, strain MKK1, active compounds read low 0.99 | locus YOR265W, strain rbl2, active compounds read low 1.02 | locus YOR270C, strain vph1, active compounds read low 1.03 | locus YOR290C, strain snf2, active compounds read low 1.02 | locus YPL051W, strain arl3, active compounds read low 1.02 | locus YPL078C, strain atp4, active compounds read low 1.02 | locus YPL106C, strain sse1, active compounds read low 0.994 | locus YPL240C, strain hsp82, active compounds read low 0.999 | locus YPL256C, strain CLN2, active compounds read low 0.991
